Screening data as filed in PubChem BioAssay.
RBX1-CUL1 inh = human ROC1-CUL1 E3 ligase inhibition; P62877+Q13616; in vitro K48 di-Ub FRET, acceptor:donor ratio, 45 min; inhibition, % at 10 µM; 140,000 compounds, 0.6% hits; in the data active means inhibition above about 25%
An asterisk follows results filed as active. The full list was thinned out, with hits kept by preference.

SMILES | RBX1-CUL1 inh
CC1=CC(C)=C2C=CC(=O)C(=O)C2O1 (centres undefined) | 98.7*
O=C(Nc1cccc(Cl)c1)Nc1ccccc1C(=O)O | 2.3
CCCCOc1ccc(C(=O)C2C(=O)C(=O)N(CCOC)C2c2ccc(CC)cc2)cc1C (centres undefined) | 40.6*
Cc1cc(C)cc(N2C(=O)NC(=O)/C(=C/c3ccc(-c4cccc(C(=O)O)c4)o3)C2=O)c1 | 85.1*
CC(C)Oc1c(-c2ccccc2)c(=O)c1=O | 7.0
Cc1ccc(NS(=O)(=O)c2ccc(NC(=O)c3ccc(Cl)cc3Cl)cc2)c(C)c1 | 4.8
Cc1c(Cl)cccc1NC(=O)CCSCCC(=O)Nc1cccc(Cl)c1C | -2.0
COc1c(C)cccc1C(=O)Nc1ccc(N2CCN(C(=O)C(C)(C)C)CC2)cc1 | -6.0
CCCCOc1cccc(NC(=O)c2ccco2)c1 | -4.5
CCOC(=O)N1CCN(C(=O)c2ccc(N3CCC(NCCCc4cccnc4)CC3)cc2)CC1 | 8.5
NC(=O)CC(C(=O)O)N1C(=O)/C(=C/c2cccc(Br)c2)SC1=S (centres undefined) | 32.8*
Cc1ccc(CSc2nnc(N3C(=O)C(=O)C(C(=O)c4cc5ccccc5o4)C3c3ccc(OCc4ccccc4)cc3)s2)cc1 (centres undefined) | 46.8*
NCCNc1nc(-c2cccc(Br)c2)nnc1-c1ccccc1 | 54.4*
CCOC(=O)c1ccccc1NC(=O)/C=C/c1ccc(Br)cc1 | -3.6
Cc1ccc(NC(=S)Nc2ccc3nsnc3c2)cc1 | 66.0*
COc1ccc2c(c1)CCN(C=O)C2Cc1cc(OC)c(OC)cc1Br (centres undefined) | 12.9
O=c1/c(=C\c2cc3c(cc2[N+](=O)[O-])OCO3)sc2n1C(c1cccs1)C1=C(N=2)c2ccccc2CC1 (centres undefined) | -7.2
O=c1[nH]nnc2c1sc1nc3c(c(-c4ccco4)c12)CCc1ccccc1-3 | 67.1*
COc1cccc(Cc2cc(C(=O)NCCC(c3ccccc3)c3ccco3)on2)c1 (centres undefined) | -3.7
COc1ccc2ccc3c4ccccc4c(OC)cc3c2c1 | 1.1
Cc1ccccc1N(Cc1ccc(F)cc1)S(C)(=O)=O | 2.9
CCOC(=O)c1c(CNC2CCCCC2)oc2ccc(OC)cc12 | 0.3
COc1ccc(CCNC(=S)Nc2cc(Cl)ccc2Cl)cc1OC | -3.0
Nc1ccc(/C=C/c2ccc(Nc3nc(Nc4ccccc4)nc(N4CCOCC4)n3)cc2S(=O)(=O)O)c(S(=O)(=O)O)c1 | 37.2*
c1ccc(-c2cc3ccccc3c3ccccc23)cc1 | -6.6
SMILES | RBX1-CUL1 inh
O=C(CN1C(=O)S/C(=C\c2ccc(Cl)cc2)C1=O)Nc1ccc(C(=O)O)cc1 | 5.5
NC(=O)C1C(=O)NC2CS(=O)(=O)CC21 (centres undefined) | 3.4
COc1ccc(CC(=O)Nc2nc3c(s2)CCCC3)cc1 | 2.1
CC1(C)CC(C(=O)N2CCOc3ccc(CN4CCN(c5ccc(F)cc5)CC4)cc3C2)CCO1 (centres undefined) | 3.2
O=C(O)CCCCCN1C(=O)/C(=C2\SC(=S)N(CCCCCC(=O)O)C2=O)SC1=S | 65.0*
COc1cc(OC)cc(N2C(=O)CSC23C(=O)Nc2ccccc23)c1 (centres undefined) | 1.8
O=C(CCCc1cccs1)N1CCOc2ccc(C(O)C(c3ccccc3)c3ccccc3)cc2C1 (centres undefined) | -1.6
COC(=O)c1csc([N+](=O)[O-])c1SCc1ccccc1 | 7.4
CCc1nnc(SCc2ccc(F)cc2)n1CC | -1.8
N#Cc1nc2c(nc1C#N)-c1c3ccccc3cc3cccc-2c13 | 7.0
Cc1nc(N2CCCC(NCc3cc(F)ccc3F)CC2)nc2ccc(F)cc12 (centres undefined) | -17.8
CNCc1cn(C2CCN(C(=O)c3ccc4ncccc4c3)CC2)nn1 | 7.5
CCCCOc1ccc(Cc2n[nH]c(=S)n2C)cc1 | 6.6
Cc1cc(C)c(C(=O)CSc2nnc(-c3ccc(Cl)cc3Cl)n2N)c(C)c1 | -5.4
Cc1ccc(-c2[nH]nc3c2C(c2cc(C(C)(C)C)c(O)c(C(C)(C)C)c2)C(C#N)C(=N)O3)c(C)c1 (centres undefined) | -1.3
O=S(=O)(c1ccccc1C(F)(F)F)N1CCc2ccccc2C1 | 7.4
CCn1ncc(Br)c1C(=O)Nc1ccn(Cc2ccccc2)n1 | 2.6
CC(=O)Nc1ccc(-n2cccc2)cc1 | -3.2
O=C(O)c1ccc(Cl)c(-c2ccc(/C=N/Nc3ccccc3)o2)c1 | 1.9
Cc1ccc(S(=O)(=O)Nc2cc(SCC(=O)O)c(O)c3ccccc23)c(C)c1 | 4.1
CCOC(=O)c1cc(-c2ccc([N+](=O)[O-])cc2)n(NC(=O)COc2ccccc2C)c1C | 0.1
CCOc1cc(-c2ccc(O)c(O)c2)cc(=Nc2ccc(Br)cc2)c2c(C)oc(C)c12 | 49.7*
COc1ccc(OC)c2c1C(=O)c1ccccc1-2 | -1.2
Oc1ccc(NCc2ccc(Br)cc2)cc1 | 75.8*
CCN(CC)C(=O)c1c(NC(=O)c2ccco2)sc2c1CCC(C(C)(C)C)C2 (centres undefined) | 14.0
SMILES | RBX1-CUL1 inh
CCOc1ccc(C2N(c3ccccc3)N=C(C(C)=O)N2C(C)(C)C)cc1 (centres undefined) | -12.2
Cc1cc(C)cc(N2C(=O)/C(=C/c3cn(CC(=O)N4CCC(C)CC4)c4ccccc34)C(=O)NC2=S)c1 | -5.7
O=c1[nH]nnc2c1sc1nc3c(c(-c4ccc(Cl)cc4)c12)CCCC3 | 2.9
O=c1c2ccccc2nnn1Cc1ccccc1 | -6.5
O=C1NC(=S)N(c2ccc(Br)cc2)C(=O)/C1=C/c1ccc(F)cc1 | -0.4
O=C1Nc2ccccc2/C1=C/c1ccc(-c2cccc(C(=O)O)c2)o1 | 16.2
C=CCN1C(=O)C(C#N)=C(C)/C(=C\c2ccc(-c3ccc(Cl)c(C(=O)OC(C)C)c3)o2)C1=O | 2.0
O=c1c(-c2nc(-c3ccccc3)c(-c3ccccc3)[nH]2)coc2ccc(Br)cc12 | -6.4
Cc1c(Cl)ccc(C(=O)O)c1N | 6.1
CCOc1cc(-c2ccc3c(c2)OCO3)cc(=Nc2cccc(OC)c2)c2c(C)oc(C)c12 | 0.5
CCOC(=O)NC1(C(Cl)(Cl)Cl)Oc2ccc(Cl)cc2O1 (centres undefined) | 1.7
COc1cc(/C=C2/C(=O)NN(c3ccc(Cl)cc3)C2=O)ccc1OCc1ccc(F)cc1 | 0.2
O=C(N/N=C/c1cccc(Cl)c1Cl)c1ccc(Br)cc1 | -0.2
COc1cccc(NC(=O)CCC2CCN(C(=O)CSC)CC2)c1 | -0.8
Cc1cc(/C=N/NC(=O)c2ccc(CN3CCc4ccccc4C3)cc2)c(C)n1-c1ccccc1F | -16.0
O=c1[nH]n(-c2cc(Cl)cc(Cl)c2)c(O)c1C=C1C=Nc2ccccc21 | -1.3
COc1cccc(/C=C2/C(=O)NC(=O)N(c3cc(C)cc(C)c3)C2=O)c1O | 12.1
Cc1ccc2cc(C3=C/C(=C/c4ccc(N5CCOCC5)o4)C(=O)O3)ccc2c1 | 95.9*
CC1(C)CC(NC(=O)NCc2ccco2)CC(C)(C)N1 | 2.8
O=C1C=CC2=C(c3ccccc3C(=O)O)C3C=CC(=O)C(Br)C3OC2=C1Br (centres undefined) | 113.3*
CC(C)(C)c1cc(=O)n(-c2ccccc2)[nH]1 | 72.9*
FC(F)(F)c1cccc(Oc2ncccc2CNCc2ncc[nH]2)c1 | 1.9
C=CCSc1nc2ccc(NC(=O)c3sc4nc(-c5cccs5)ccc4c3N)cc2s1 | 2.9
FC(F)(F)c1cccc(Oc2ncccc2CNCc2ccccn2)c1 | -2.1
